Measured values published in PubChem BioAssay (Tox21).
Results filed as inconclusive are left out. Calls of active or inactive are those of the source. Unless noted, calls come from the whole dose curve; as a rule, active = well fitted curve in the direction sought with a large enough effect in the repeat runs; inconclusive = weak or mixed curves; inactive = no such curve, though single readings can be large; an effect the other way counts as inactive or inconclusive.

Key:
[1] = qHTS RealTime-Glo MT Cell Viability Assay in HEK293 cells - 24 hour (AID 1224886); note: top concentration of the series differs between compounds; nearly all actives have a fitted effect of over 50% in size
Summary of the method: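 HEK293 cells were seeded at 600 cells/well together with NanoLuc luciferase and cell-permeant prosubstrate, preincubated 5 h at 37 C/5% CO2, then given compound in DMSO by pintool. Luminescence from viable-cell prosubstrate reduction was read repeatedly over 40 h.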

[2] = qHTS RealTime-Glo MT Cell Viability Assay in HEK293 cells - 8 hour (AID 1224887); note: top concentration of the series differs between compounds; nearly all actives have a fitted effect of over 50% in size
Summary of the method: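 Real-time viability in HEK293: signal arises when living cells convert a prosubstrate for NanoLuc in the medium, so luminescence tracks viable cell number. Compound (23 nL, DMSO) added 5 h post-seeding; kinetic reads at 0–40 h, 37 C.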

[3] = A CellTox Green Cytotoxicity Assay to monitor cytotoxicity in HEK293 cells - 16 hour (AID 1224888); note: nearly all actives have a fitted effect of over 35% in size
Summary of the method: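 Cells (HEK293, 600/well) and dye reagent are dispensed together. After 5 h at 37 C, 23 nL compound is pinned in. Plates stay at 37 C for 40 h with fluorescence read at 0h, 8h, 16h, 24h, 32h and 40h.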

[4] = qHTS RealTime-Glo MT Cell Viability Assay in HepG2 cells - 0 hour (AID 1224889); note: nearly all actives have a fitted effect of over 50% in size
Summary of the method: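 HepG2 cells were seeded at 600 cells/well together with NanoLuc luciferase and a cell-permeant prosubstrate, preincubated 5 h at 37 C/5% CO2, then pin-dosed with compounds in DMSO. Nonlytic luminescence from viable cells was read at each time point.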

[5] = A CellTox Green Cytotoxicity Assay to monitor cytotoxicity in HepG2 cells - 8 hour (AID 1224890); note: nearly all actives have a fitted effect of over 45% in size
Summary of the method: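 Cells and non-lytic dye reagent are dispensed together (600 HepG2 cells/well) and incubated 5 h before DMSO compound transfer. Kinetic fluorescence is then recorded in the same wells during 40 h at 37 C.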

[6] = qHTS assay to identify small molecule antagonists of the estrogen receptor alpha (ER-alpha) signaling pathway using the BG1 cell line in the presence of 0.1 nM 17-beta-estradiol - cell viability counter screen (AID 1259241); note: nearly all actives have a fitted effect of over 40% in size
Summary of the method: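 In this screen, hormone-deprived VM7Luc4E2 cells were seeded at 4,000 per well, dosed with compound and 0.1 nM estradiol final, and incubated 22 hr at 37C and 5% CO2; fluorogenic live-cell protease signal reported viability.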

[7] = target: Estrogen receptor (Homo sapiens) (UniProt P03372); test: qHTS assay to identify small molecule antagonists of the estrogen receptor alpha (ER-alpha) signaling pathway using the BG1 cell line in the presence of 0.1 nM 17-beta-estradiol (AID 1259244); note: nearly all actives have a fitted effect of over 50% in size
Summary of the method: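 Antagonist mode: compounds in DMSO are pinned onto VM7Luc4E2 reporter cells, 0.1 nM final 17beta-estradiol is added, and after 22 h at 37C luciferase luminescence is measured with ONE-Glo.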

[8] = qHTS assay to identify small molecule HDAC inhibitors (AID 1259364);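 note: wild-type HCT-116 cells with endogenous class I/II HDAC activity; top concentration of the series differs between compounds; nearly all actives have a fitted effect of over 45% in size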
Summary of the method: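 Cells (HCT-116, wild type) are seeded at 1,500 per well, incubated overnight, treated with compound in DMSO for 2 hr, then developed with HDAC-Glo I/II reagent for 30 min at room temperature.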

[9] = qHTS assay to identify small molecule agonists of the sonic hedgehog signaling (Shh) pathway - cell viability counter screen (AID 1259366); note: nearly all actives have a fitted effect of over 50% in size
Summary of the method: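 In quantitative high-throughput format, 3T3 Gli1-Luc cells were exposed to compounds for 24hr and multiplexed for viability using CellTiter-Fluor, incubated 1hr at 37C before the fluorescence read.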

[10] = qHTS assay to identify small molecule antagonists of the sonic hedgehog signaling (Shh) pathway - cell viability counter screen (AID 1259367); note: nearly all actives have a fitted effect of over 55% in size
Summary of the method: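 Conditioned medium drove Shh signaling in 3T3 Gli1-Luc cells exposed to compounds at 37C and 5% CO2. Viability was determined from CellTiter-Fluor fluorescence, with reagent incubated 1 hr after 23 hr of treatment.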

[11] = qHTS assay to identify small molecule agonists of the sonic hedgehog signaling (Shh) pathway (AID 1259368; calls by dose curve;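 note: NIH/3T3-derived 3T3Gli1-Luc cells carrying a stable Gli1-driven firefly luciferase reporter; series mostly up to about 92 µM; nearly all actives have a fitted effect of over 15% in size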)
Summary of the method: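 Cells of a mouse NIH/3T3 clone stably expressing luciferase under the Gli1 transcriptional response element are exposed to test chemicals for 24 hr at 37 C. Pathway activation is detected as a rise in luminescence.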

[12] = qHTS assay to identify small molecule antagonists of the sonic hedgehog signaling (Shh) pathway (AID 1259369; calls by dose curve; note: nearly all actives have a fitted effect of over 45% in size)
Summary of the method: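 Cells are plated and held 4hr at 37 C, compounds (DMSO) are pinned in, conditioned medium is added to stimulate the pathway, and after 24hr luciferase reagent is added for 30min before luminescence is read.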

[13] = qHTS assay to identify small molecule agonists of the androgen receptor (AR) signaling pathway in the presence of an antagonist - cell viability counter screen (AID 1259379);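 note: MDA-kb2 human breast cancer cells carrying an MMTV luciferase reporter; series mostly up to about 92 µM; nearly all actives have a fitted effect of over 25% in size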
Summary of the method: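 Cytotoxicity is assessed by CellTiter-Fluor in MDA-kb2 cells carrying an MMTV-driven luciferase reporter. Cells receive 3.0uM nilutamide plus compounds at 15 concentrations and incubate 16 hr at 37C without CO2 before fluorescence reading.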

[14] = qHTS assay to identify small molecule agonists of the estrogen receptor beta (ER-beta) signaling pathway - cell viability counter screen (AID 1259380); note: nearly all actives have a fitted effect of over 30% in size
Summary of the method: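 Cytotoxicity is measured in parallel with the reporter screen: after 16 hr compound exposure at 37C and a 2 hr LiveBLAzer step, CellTiter-Glo is added to the same ER-beta-UAS-bla HEK293T wells and luminescence read after 30 min.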

[15] = qHTS assay to identify small molecule HDAC inhibitors - cell viability counter screen (AID 1259365)
Summary of the method: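 Measured quantity is CellTiter-Glo luminescence from wild-type HCT-116 cells after compound incubation of 2hr at 37C, 5% CO2; reagent developed 30min at room temperature.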

[16] = target: Estrogen receptor beta (Homo sapiens) (UniProt Q92731); test: qHTS assay to identify small molecule agonists of the estrogen receptor beta (ER-beta) signaling pathway (AID 1259377; active = well fitted activation curve with a large enough effect in the signal ratio in the repeat runs, not every such curve was filed as active; the % refers to the signal ratio)
Summary of the method: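 Reporter cells (HEK293T, ER-beta-UAS-bla) receive compounds or DMSO after a 6 hr pre-incubation. They then incubate 16 hr at 37C/5% CO2, and fluorescence from LiveBLAzer B/G substrate is measured after 2 hours at room temperature.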

[17] = target: Estrogen receptor beta (Homo sapiens) (UniProt Q92731); test: qHTS assay to identify small molecule antagonists of the estrogen receptor beta (ER-beta) signaling pathway (AID 1259378; active = well fitted inhibition curve with a large enough effect in the signal ratio in the repeat runs, not every such curve was filed as active; the % refers to the signal ratio)
Summary of the method: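 ER-beta-UAS-bla HEK293T (GripTite) cells in 2% charcoal-stripped FBS medium were preincubated 6 hr at 37C, dosed with compound, then stimulated with 1 nM E2 (final) for 16 hr; beta-lactamase reporter read by B/G FRET fluorescence after 2 hr substrate loading.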

[18] = qHTS assay to identify small molecule phospholipidosis (PLD) inducers (AID 1259344; active = well fitted curve in the direction sought with a large enough effect; an effect the other way counts as inactive or inconclusive)
Summary of the method: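 After 4 h attachment on collagen I, HepG2 cells were dosed with compound alongside LipidTOX Red, kept 24 h at 37 C, fixed, and imaged for lamellar phospholipid pits.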

[19] = qHTS assay to identify small molecule antagonists of the androgen receptor (AR) signaling pathway using the MDA cell line in the presence of 0.5 nM R1881 - cell viability counter screen (AID 1259242); note: nearly all actives have a fitted effect of over 45% in size
Summary of the method: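 Steps: plate MDA-kb2 cells, rest 5 hr at 37C without CO2; pin in compounds in DMSO; add R1881 to 0.5 nM final; incubate 16 hr; add CellTiter-Fluor, 30 min; read fluorescence.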

[20] = target: Androgen receptor (Homo sapiens) (UniProt P10275); test: qHTS assay to identify small molecule antagonists of the androgen receptor (AR) signaling pathway using the MDA cell line in the presence of 0.5 nM R1881 (AID 1259243); note: nearly all actives have a fitted effect of over 50% in size
Summary of the method: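 Stably transfected MDA-kb2 cells express luciferase from an MMTV promoter bearing both AR and GR response elements. Compounds plus 0.5 nM R1881 (final) were incubated 16 hr at 37C without CO2, then luminescence measured.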

Measured: Potency

Sequence of Estrogen receptor (Homo sapiens) (P03372 whole entry, looked up): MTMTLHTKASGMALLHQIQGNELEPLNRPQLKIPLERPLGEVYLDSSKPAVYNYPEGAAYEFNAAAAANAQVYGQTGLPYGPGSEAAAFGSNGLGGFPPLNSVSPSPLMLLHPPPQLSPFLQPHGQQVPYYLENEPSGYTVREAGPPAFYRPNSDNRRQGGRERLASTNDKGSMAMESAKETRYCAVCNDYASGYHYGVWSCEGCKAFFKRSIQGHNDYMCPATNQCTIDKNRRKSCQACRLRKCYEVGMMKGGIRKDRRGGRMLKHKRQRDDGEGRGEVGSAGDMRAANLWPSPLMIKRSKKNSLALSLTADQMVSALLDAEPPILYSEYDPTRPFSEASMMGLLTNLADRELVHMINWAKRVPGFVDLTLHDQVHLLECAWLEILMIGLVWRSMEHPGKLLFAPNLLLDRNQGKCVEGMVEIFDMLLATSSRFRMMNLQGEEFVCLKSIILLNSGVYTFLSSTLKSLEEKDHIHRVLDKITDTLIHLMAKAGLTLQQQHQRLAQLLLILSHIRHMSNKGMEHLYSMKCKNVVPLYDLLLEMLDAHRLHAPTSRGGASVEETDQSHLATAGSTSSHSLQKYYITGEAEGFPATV
Sequence of Estrogen receptor beta (Homo sapiens) (Q92731 whole entry, looked up): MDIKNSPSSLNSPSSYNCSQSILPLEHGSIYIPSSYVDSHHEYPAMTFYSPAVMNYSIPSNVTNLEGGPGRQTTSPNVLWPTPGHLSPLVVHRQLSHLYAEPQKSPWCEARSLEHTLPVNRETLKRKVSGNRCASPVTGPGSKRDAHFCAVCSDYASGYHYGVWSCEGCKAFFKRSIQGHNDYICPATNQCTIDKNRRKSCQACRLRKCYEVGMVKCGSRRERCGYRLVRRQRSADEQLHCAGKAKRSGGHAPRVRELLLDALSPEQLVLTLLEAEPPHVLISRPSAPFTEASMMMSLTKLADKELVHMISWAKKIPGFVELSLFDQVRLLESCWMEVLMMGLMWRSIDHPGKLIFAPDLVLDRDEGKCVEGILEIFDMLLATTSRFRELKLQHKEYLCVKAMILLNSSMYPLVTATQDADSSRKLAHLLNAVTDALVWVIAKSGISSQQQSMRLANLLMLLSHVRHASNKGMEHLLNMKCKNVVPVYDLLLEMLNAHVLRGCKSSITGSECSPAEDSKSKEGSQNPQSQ
Sequence of Androgen receptor (Homo sapiens) (P10275 whole entry, looked up): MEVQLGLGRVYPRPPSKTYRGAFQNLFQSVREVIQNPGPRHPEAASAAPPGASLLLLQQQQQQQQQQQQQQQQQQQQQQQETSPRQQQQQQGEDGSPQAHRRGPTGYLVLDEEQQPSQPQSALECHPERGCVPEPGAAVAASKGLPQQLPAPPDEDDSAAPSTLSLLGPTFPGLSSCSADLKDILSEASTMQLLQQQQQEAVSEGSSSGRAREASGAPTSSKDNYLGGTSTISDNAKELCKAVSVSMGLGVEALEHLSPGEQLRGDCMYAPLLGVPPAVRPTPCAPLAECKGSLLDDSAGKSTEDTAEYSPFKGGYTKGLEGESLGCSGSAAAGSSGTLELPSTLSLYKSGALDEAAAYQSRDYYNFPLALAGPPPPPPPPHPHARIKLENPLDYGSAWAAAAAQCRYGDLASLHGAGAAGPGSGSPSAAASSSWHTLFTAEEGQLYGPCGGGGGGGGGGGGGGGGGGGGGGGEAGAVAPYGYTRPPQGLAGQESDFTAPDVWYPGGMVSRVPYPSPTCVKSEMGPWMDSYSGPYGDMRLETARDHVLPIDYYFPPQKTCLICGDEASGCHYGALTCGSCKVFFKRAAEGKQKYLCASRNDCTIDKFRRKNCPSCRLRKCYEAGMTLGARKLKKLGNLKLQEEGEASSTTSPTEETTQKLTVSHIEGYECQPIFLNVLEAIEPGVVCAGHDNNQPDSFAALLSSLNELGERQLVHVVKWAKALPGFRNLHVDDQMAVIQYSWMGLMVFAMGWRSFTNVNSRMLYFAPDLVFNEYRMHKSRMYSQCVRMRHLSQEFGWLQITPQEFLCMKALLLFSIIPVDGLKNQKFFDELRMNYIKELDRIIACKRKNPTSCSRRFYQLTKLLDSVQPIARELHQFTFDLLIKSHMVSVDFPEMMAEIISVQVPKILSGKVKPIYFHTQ

OC1OCCOC1O (stereo unspecified)
inactive: [1] | [2] | [3] | [4] | [5] | [6] | [7] | [8] | [9] | [10] | [11] | [12] | [13] | [14]

CCOCCOCC
inactive: [1] | [2] | [3] | [4] | [5] | [6] | [7] | [15] | [9] | [10] | [11] | [12] | [16] | [17] | [13] | [14]

CC(C)Cn1cnc2c1c(=O)n(C)c(=O)n2C
inactive: [1] | [2] | [3] | [4] | [5] | [6] | [7] | [18] | [8] | [15] | [9] | [10] | [11] | [12] | [17] | [13]

C=C(C)c1cccc(C(C)(C)N=C=O)c1
inactive: [1] | [2] | [3] | [4] | [5] | [6] | [7] | [8] | [15] | [9] | [11] | [12] | [16] | [17] | [13]

OC[C@@H](O)C(O)[C@@H](O)CO (stereo partly specified)
inactive: [1] | [2] | [3] | [4] | [5] | [6] | [19] | [8] | [9] | [10] | [11] | [12] | [13] | [14]

O/N=C/C=N/O
inactive: [1] | [2] | [3] | [4] | [5] | [6] | [19] | [8] | [15] | [9] | [10] | [11] | [12] | [13] | [14]

CC(C)C1OCCN1CCOC(=O)NCCCCCCNC(=O)OCCN1CCOC1C(C)C (stereo unspecified)
inactive: [1] | [2] | [3] | [4] | [5] | [6] | [20] | [7] | [8] | [9] | [11] | [12] | [16] | [13] | [14]

CC1(C)O[C@H]2CC(=O)OC[C@]23[C@H]2CC[C@@]4(C)[C@H](c5ccoc5)OC(=O)[C@H]5O[C@]54[C@]2(C)C(=O)C[C@@H]13
inactive: [1] | [2] | [3] | [4] | [5] | [6] | [7] | [18] | [15] | [9] | [10] | [11] | [12] | [16] | [13] | [14]

OCC(O)CN1CCN(c2ccccc2)CC1 (stereo unspecified)
inactive: [1] | [2] | [3] | [4] | [5] | [6] | [18] | [8] | [15] | [9] | [10] | [11] | [12] | [13] | [14]
